Measured values: PubChem BioAssay (NCI)
This is part of a sample that, as a whole, favours compounds with a hit. Of some 83,000 tested, about 20% had one in any assay.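 Testing used 96-well plates and a 48-hour single-concentration exposure. Example: -40 means 40% of the starting cells died.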 The source made the active and inactive calls. How the source made its calls: active means growth percent below 10; inactive means the rest.

Test system: HL-60(TB) leukemia
Test: NCI-60 one-dose screen, 48 h (100 = growth as untreated, 0 = no growth, -100 = all killed)
Settings: 10 µM unless noted

Row | Compound | growth
1 | CSc1nc(=O)n(Cc2ccc(Cl)cc2)c(=O)[nH]1 | 105% (inactive)
2 | Nc1c(C(=O)Nc2cccc(Cl)c2)sc2ncc(Cl)cc12 | 88.7% (inactive)
3 | CCCCCCCCCCCCC[N+](C)(C)Cc1ccccc1 | -56.7% (active)
4 | CCN1C(=O)N(CC)C2Nn3c(s/c(=C\c4ccccc4Br)c3=O)=NC21 (stereo unspecified) | -34.7% (active)
5 | CC1(c2ccccc2)OC1C(=O)O (stereo unspecified) | 103% (inactive)
6 | C/C(=C\c1ccc([N+](=O)[O-])cc1)C(=O)O | 105% (inactive)
7 | COc1ccc(C2=NN(C(N)=S)C(c3ccc4c(c3)OCO4)C2)cc1 (stereo unspecified) | 30.4% (inactive)
8 | CC1C(=O)CCCC1=O | 118% (inactive)
9 | CCCCN(CCCC)c1cc(C(=O)CCCCCN)c2ccccc2n1 | -67.9% (active)
10 | CCCCCCN(C)Cc1ccc(OCCOc2ccc(CN(C)CCCCCC)cc2)cc1 | -43.4% (active)
11 | OCC12CCCC(CO)(COC1)C2O (stereo unspecified) | 118% (inactive)
12 | C=CCCC(=O)N1C=CC(=O)[C@H](O)[C@@H]1/C=C/c1ccccc1 | 32.2% [100 µM] (inactive)
13 | O=C1Nc2ccccc2C12C=C(c1ccccc1)Nc1c2c(-c2ccccc2)nn1-c1ccccc1 (stereo unspecified) | 5.77% (active)
14 | CCCn1nc(C(=O)N(C)Cc2ccccc2)c2c1CCC(N1CCc3ccccc31)C2 (stereo unspecified) | 98% (inactive)
15 | COc1ccc2nc3cc(Cl)ccc3c(N3CCN(c4nccc(Nc5ccccc5)n4)CC3)c2c1 | 73.8% (inactive)
16 | CN1C2CCC1/C(=C\c1ccc(Cl)cc1)C1=C2[C@@H](c2ccc(Cl)cc2)C(C#N)=C(N)O1 (stereo partly specified) | 81.8% (inactive)
